According to PubChem BioAssay AID1851 (National Center for Advancing Translational Sciences (NCATS), 2009):
“And” between values parts separate entries of the source, which are not always exact repeats. Equal entries are not always repeated. Out of some 16,000 compounds screened, about 5,800 (36%) were called active. Roughly 23% stayed inconclusive and do not appear here. Calls come from the whole dose curve; as a rule, active = well fitted curve in the direction sought with a large enough effect; inconclusive = small, poorly fitted or top-dose-only effect, or effect the other way; inactive = no such curve, though single readings can be large or run the other way. The list shows a part of the results.

biological target: Cytochrome P450 2C19 (Homo sapiens) (UniProt P33261); assay: Cytochrome panel assay with activity outcomes; conditions: recombinant CYP, pro-luciferin dealkylation, luminescence, p450-cyp2c19; series mostly up to 57.1 µM
Sequence (P33261 whole entry, looked up): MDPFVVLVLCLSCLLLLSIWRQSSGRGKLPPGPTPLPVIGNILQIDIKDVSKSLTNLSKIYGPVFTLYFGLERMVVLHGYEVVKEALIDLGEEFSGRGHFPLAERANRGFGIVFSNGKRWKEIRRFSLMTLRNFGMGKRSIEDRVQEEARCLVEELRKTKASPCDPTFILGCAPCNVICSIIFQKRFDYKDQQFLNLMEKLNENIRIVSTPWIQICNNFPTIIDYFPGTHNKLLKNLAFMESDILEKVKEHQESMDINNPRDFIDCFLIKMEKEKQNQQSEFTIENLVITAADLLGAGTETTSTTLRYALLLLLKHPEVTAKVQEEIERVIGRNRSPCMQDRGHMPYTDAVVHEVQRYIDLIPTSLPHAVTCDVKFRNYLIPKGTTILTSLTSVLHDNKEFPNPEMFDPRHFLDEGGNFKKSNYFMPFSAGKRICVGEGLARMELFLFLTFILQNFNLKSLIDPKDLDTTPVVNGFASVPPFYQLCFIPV
% is set by controls: 0 for no effect and ±100 for the full control effect.

SMILES | activity, negative = inhibition | AC50
CCn1c(C)nc2cc(C(=O)NNS(=O)(=O)c3ccccc3F)ccc21 | – | inactive
COc1cccc(C(=O)N(C)c2nnc(-c3ccncc3)s2)c1 | – | 0.0501 µM (active)
CSc1cccc(NC(=O)Nc2ccc(Cl)cc2)c1 | – | 2 µM (active)
CCn1cc(C(=O)O)c(=O)c2cnc(N3CCNCC3)nc21 | – | inactive
COc1ccc(COC(=O)N/N=C2/C[C@@H](O)[C@@H](O)[C@@H]3[C@@H]4C(=O)N([C@@H](C)c5ccccc5)C(=O)[C@H]4CC[C@@H]23)cc1 | -25.8% [at 11.4 µM] (inactive) | –
N[C@@H](C(=O)O)c1ccc(C(=O)O)cc1 | – | inactive
C/C(CCN1CCc2nc(-c3ccccc3)c(-c3ccccc3)cc2C1)=N\O[C@@H](C)c1cn([C@@H]2COC[C@@H]2O)nn1 | 3.9% [at 11.4 µM] (inactive) | –
COCn1c2ccccc2c2nnc(C(C)=O)nc21 | 5.57% [at 11.4 µM] (inactive) and -2.14% [at 11.4 µM] (inactive) | –
CCNc1ncc2nc(-c3ccccc3)c(=O)n(Cc3cccs3)c2n1 | – | inactive
Cn1c(=O)c(-c2ccc(Cl)cc2)nc2cncnc21 | – | inactive
COc1ccc(-c2nc3cnc(N(C)C)nc3n(Cc3cccs3)c2=O)cc1 | – | inactive
COc1ccc(CONS(=O)(=O)c2ccc(NC(C)=O)cc2)cc1Cl | – | 2.24 µM (active)
Clc1ccc(SCc2cc(-c3ccccc3)no2)cc1 | – | 1.12 µM (active)
CCC(=O)Nc1ccc(/C(C)=N\NS(=O)(=O)c2ccc(C)cc2)cc1 | – | 3.98 µM (active)
Fc1ccc(-c2cnc(-c3cccs3)o2)cc1 | – | 6.31 µM (active)
COc1ccc(C(=O)CN2CCN(c3ccc(F)cc3)CC2)cc1OC | – | 14.1 µM (active)
Cc1cc(NC(=O)c2ccccc2Cl)c(C(C)C)cc1O | – | 3.98 µM (active)
CCCCN(C(=O)Nc1ccc(OCC)cc1)C1CCN(C(C)=O)CC1 | – | inactive
COc1ccc(OC)c2[nH]c(=O)c(CCNC(=O)c3ccc(S(=O)(=O)N(C)C)cc3)cc12 | – | inactive
COc1ccccc1CN1CCCC2(CCN(C(=O)c3csnn3)CC2)C1 | – | inactive

SMILES | activity, negative = inhibition | AC50
CCCCOc1ccc(CN2CCC(O)CC2)cc1 | – | inactive
COCCn1c(=O)c(-c2cccs2)nc2cnc(N(C)C)nc21 | – | inactive
CCn1c2ccccc2c2cc(N=C3SC(CC(=O)Nc4ccccc4OC)C(=O)N3C)ccc21 (centres undefined) | – | 1.41 µM (active)
Cn1ccc2cc3c(cc21)CCN3C(=O)Nc1cccnc1 | – | inactive
COc1ccc(CN2CN(c3ccc(Cl)cc3)C(=O)N(n3cnnc3)C2)cc1 | – | inactive
O=S(=O)(c1ccccc1)N1CCC2(CCCN(c3cccc(-c4ccccc4)c3)C2)CC1 | – | inactive
CCn1nc(C)c(NC(=O)/C=C/c2cnn(C)c2C)c1C | – | inactive
COC(=O)c1c(C)oc2ccc(N(C(=O)c3ccncc3)S(=O)(=O)c3ccccc3)cc12 | – | 0.631 µM (active)
COC(=O)C1=C(C)NC(C)=C([N+](=O)[O-])[C@H]1c1ccccc1C(F)(F)F | – | 0.158 µM (active)
Cc1ccccc1OCC(=O)N/N=C1\CCOc2c(C)cccc21 | – | inactive
CN(c1ccc(C(=O)NC2CC3CCC2C3)cc1)S(C)(=O)=O (centres undefined) | – | inactive
CN1CCCC[C@@H]1CCN1c2ccccc2Sc2ccc(S(C)=O)cc21 (some centres undefined) | – | inactive
O=c1c(-c2ccc(O)cc2)coc2cc(O)ccc12 | – | 10 µM (active)
COC(=O)[C@H](C)NC(=O)[C@@H](C)CO | 35.5% [at 11.4 µM] (inactive) | –
COC(=O)N1CCC2(CCCN(C(=O)Nc3cccc(F)c3)C2)CC1 | – | inactive
Cc1ccc(NC(=O)NNC(=O)Cn2nc(-c3ccccc3)c(-c3ccccc3)c(C#N)c2=O)cc1 | – | 17.8 µM (active)
COC(=O)c1ccc(NC(=O)c2ccccc2NS(=O)(=O)c2ccccc2)cc1 | – | 3.98 µM (active)
O=C(NCCOC12CC3CC(CC(C3)C1)C2)c1cccc(Br)c1 | – | 0.891 µM (active)
CS(=O)(=O)Nc1cccc(-c2ccc3ncnc(N4CCNCC4)c3c2)c1 | – | inactive
O=C1Nc2ccc(F)cc2C12SCCS2 | – | 11.2 µM (active)

SMILES | activity, negative = inhibition | AC50
Cc1nc(NCc2ccco2)c2c3c(sc2n1)CCC3 | – | 10 µM (active)
COc1ccc(CNc2ccnc(-c3cccc(C#N)c3)n2)c(OC)c1 | – | 3.98 µM (active)
FC(F)(F)c1nnc2c(Sc3ccccc3)nc3ccc(Cl)cc3n12 | – | 1.41 µM (active)
COCCNc1nc(-c2ccccc2CN(C)C)nc2ccccc12 | – | inactive
COc1ccc2nc(N3C(=O)CC(Cc4ccc(Cl)cc4)C3=O)sc2c1 (centres undefined) | – | 3.55 µM (active)
CN1CCN(c2ncc3nc(-c4ccc(Cl)cc4)c(=O)n(Cc4cccs4)c3n2)CC1 | – | inactive
CCCC/C=C/C(NC(=O)c1ccco1)c1ccccc1 (centres undefined) | – | 15.8 µM (active)
COCCCNC(=O)C1CCN(S(=O)(=O)N(CC(C)C)CC(C)C)CC1 | – | inactive
C=CCn1c(SC(C)C(=O)NCc2ccc3c(c2)OCO3)nc2scc(-c3ccccc3)c2c1=O (centres undefined) | – | 2 µM (active)
O[C@H](CNc1ccccn1)c1ccccc1 | -7.78% [at 11.4 µM] (inactive) | –
CCCC1C(=O)N(c2ccccc2)C1c1ccccc1 (centres undefined) | – | 4.47 µM (active)
Cc1cc(C)c(C(N)=O)c(SCC(=O)c2ccc(Cl)cc2)n1 | – | 8.91 µM (active)
CCCCc1ccc(-c2csc(/C(C#N)=C/c3ccc(C)o3)n2)cc1 | – | 5.62 µM (active)
Nc1c(C(=O)NCc2ccccc2)sc2nc3c(cc12)C(=O)CCC3 | – | inactive
COC(=O)[C@@H]1CC[C@H](C)[C@@H](c2ccc(C)cc2)N1C(=O)c1ccc(/C=N\O[C@@H](C)CN2CCCc3nc(C)c(C)cc32)cc1 | 24.5% [at 11.4 µM] (inactive) | –
N=C(N)SCCc1ccc(CCSC(=N)N)cc1 | – | inactive
Cn1c(=O)c2c(nc(Cl)n2Cc2ccc(Cl)c(Cl)c2)n(C)c1=O | – | 2 µM (active)
O=C1COC(c2ccccc2O)=NN1CCCN1CCCC1 | 43.2% [at 11.4 µM] (inactive) | –
C=CCc1cccc(C2Nc3ccccc3C(=O)N2O)c1O (centres undefined) | – | 1.58 µM (active)
